# From paper PMC7862700, “An all-to-all approach to the identification of sequence-specific readers for epigenetic DNA modifications on cytosine”
# Assays:
# Assay in all cases: DAPPL (digital affinity profiling via proximity ligation, sequencing); 10 mM Tris-HCl pH 7.5, 50 mM NaCl, 1 mM DTT, 4% glycerol, room temperature, 30 min; GST-TFs on glutathione beads, 16-mer random dsDNA library, 0.1% formaldehyde crosslink after washing; high values mean tight binding
# FEV = biological target: T1, FEV (Homo sapiens, UniProt Q99581 1-238); conditions: protein: recombinant; tags: N-terminal GST; dsDNA, one strand shown
# T1 sequence: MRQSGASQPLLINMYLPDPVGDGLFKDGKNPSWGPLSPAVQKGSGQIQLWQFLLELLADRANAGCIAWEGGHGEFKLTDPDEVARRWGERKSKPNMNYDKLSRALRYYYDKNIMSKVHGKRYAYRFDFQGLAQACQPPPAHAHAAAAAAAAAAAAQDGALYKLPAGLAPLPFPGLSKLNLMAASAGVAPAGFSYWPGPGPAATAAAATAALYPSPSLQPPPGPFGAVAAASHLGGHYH
# Summary of the method: (§1)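 Binding signal is each hexamer's read frequency for a factor divided by its frequency in the tag-only sample. The factors were GST-fused human transcription factors from yeast, captured on glutathione beads, DNA-barcoded and pooled with that sample. Pools were incubated with 200 nmole of a random double-stranded 16-mer DNA library in Tris/NaCl/DTT/glycerol buffer at room temperature for 30 min, then washed, crosslinked with 0.1% formaldehyde, proximity-ligated with BsaI/T4 ligase (1 h, 37 °C), PCR-amplified and sequenced on an Illumina NextSeq500.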
# ETV5 = ETV5 (Homo sapiens, UniProt P41161 1-510); conditions: protein: recombinant; tags: N-terminal GST; dsDNA, one strand shown
# Summary of the method: as §1
# HSF1 = HSF1 (Homo sapiens, UniProt Q00613 1-529); conditions: protein: recombinant; tags: N-terminal GST; chain copies: 3; dsDNA, one strand shown
# Summary of the method: as §1
# SPIC = biological target: T2, SPIC (Homo sapiens, UniProt Q8N5J4 1-248); conditions: protein: recombinant; tags: N-terminal GST; dsDNA, one strand shown
# T2 sequence: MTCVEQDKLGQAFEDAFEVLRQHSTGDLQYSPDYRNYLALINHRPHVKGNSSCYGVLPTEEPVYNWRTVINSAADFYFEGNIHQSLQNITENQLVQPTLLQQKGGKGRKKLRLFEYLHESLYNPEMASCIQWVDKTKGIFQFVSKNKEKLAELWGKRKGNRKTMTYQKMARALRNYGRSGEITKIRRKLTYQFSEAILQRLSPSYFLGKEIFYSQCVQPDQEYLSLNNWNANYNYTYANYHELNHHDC
# Summary of the method: as §1
# ELF4 = ELF4 (Homo sapiens, UniProt Q99607 1-663); conditions: protein: recombinant; tags: N-terminal GST; dsDNA, one strand shown
# Summary of the method: as §1
# ELK4 = biological target: T3, ELK4 (Homo sapiens, UniProt P28324-2 1-405); conditions: protein: recombinant; tags: N-terminal GST; dsDNA, one strand shown
# T3 sequence: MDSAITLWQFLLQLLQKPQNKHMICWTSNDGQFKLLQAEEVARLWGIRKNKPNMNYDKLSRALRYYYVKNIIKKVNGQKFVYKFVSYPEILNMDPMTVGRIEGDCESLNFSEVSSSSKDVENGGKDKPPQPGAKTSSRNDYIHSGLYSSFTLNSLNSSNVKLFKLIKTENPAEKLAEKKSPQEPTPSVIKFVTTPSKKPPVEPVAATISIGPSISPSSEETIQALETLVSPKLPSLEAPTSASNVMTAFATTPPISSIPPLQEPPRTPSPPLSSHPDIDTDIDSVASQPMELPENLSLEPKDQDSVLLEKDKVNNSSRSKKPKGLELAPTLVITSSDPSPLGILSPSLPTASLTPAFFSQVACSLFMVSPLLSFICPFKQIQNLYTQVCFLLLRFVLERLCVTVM
# Summary of the method: as §1
# ETV2 = biological target: T4, ETV2 (Homo sapiens, UniProt O00321 1-342); conditions: protein: recombinant; tags: N-terminal GST; dsDNA, one strand shown
# T4 sequence: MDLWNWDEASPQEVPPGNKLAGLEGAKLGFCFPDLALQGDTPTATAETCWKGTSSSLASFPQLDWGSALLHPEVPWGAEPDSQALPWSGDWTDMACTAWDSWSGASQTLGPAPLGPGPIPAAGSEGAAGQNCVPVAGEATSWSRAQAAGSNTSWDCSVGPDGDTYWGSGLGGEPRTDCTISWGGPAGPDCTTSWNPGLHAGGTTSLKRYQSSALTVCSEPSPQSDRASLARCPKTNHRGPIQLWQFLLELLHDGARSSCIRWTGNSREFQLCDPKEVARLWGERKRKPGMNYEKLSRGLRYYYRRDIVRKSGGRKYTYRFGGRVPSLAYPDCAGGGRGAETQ
# Summary of the method: as §1
# ELF3 = biological target: T5, ELF3 (Homo sapiens, UniProt P78545 1-371); conditions: protein: recombinant; tags: N-terminal GST; dsDNA, one strand shown
# T5 sequence: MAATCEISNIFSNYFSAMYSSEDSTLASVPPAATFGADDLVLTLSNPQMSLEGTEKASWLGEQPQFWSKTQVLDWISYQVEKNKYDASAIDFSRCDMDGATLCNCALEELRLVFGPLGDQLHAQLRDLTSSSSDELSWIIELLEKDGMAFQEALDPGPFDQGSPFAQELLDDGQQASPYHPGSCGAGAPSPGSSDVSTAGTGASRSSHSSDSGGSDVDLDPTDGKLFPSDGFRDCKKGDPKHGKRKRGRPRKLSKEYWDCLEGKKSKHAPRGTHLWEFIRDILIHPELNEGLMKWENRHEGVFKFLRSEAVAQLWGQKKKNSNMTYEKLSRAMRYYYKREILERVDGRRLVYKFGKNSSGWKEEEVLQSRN
# Summary of the method: as §1
# CRX = CRX (Homo sapiens, UniProt O43186 1-299); conditions: protein: recombinant; tags: N-terminal GST; dsDNA, one strand shown
# Summary of the method: as §1
# ETV1 = ETV1 (Homo sapiens, UniProt P50549 1-477); conditions: protein: recombinant; tags: N-terminal GST; dsDNA, one strand shown
# Summary of the method: as §1
# ERF = biological target: T6, ERF (Homo sapiens, UniProt P50548 1-548); conditions: protein: recombinant; tags: N-terminal GST; dsDNA, one strand shown
# T6 sequence: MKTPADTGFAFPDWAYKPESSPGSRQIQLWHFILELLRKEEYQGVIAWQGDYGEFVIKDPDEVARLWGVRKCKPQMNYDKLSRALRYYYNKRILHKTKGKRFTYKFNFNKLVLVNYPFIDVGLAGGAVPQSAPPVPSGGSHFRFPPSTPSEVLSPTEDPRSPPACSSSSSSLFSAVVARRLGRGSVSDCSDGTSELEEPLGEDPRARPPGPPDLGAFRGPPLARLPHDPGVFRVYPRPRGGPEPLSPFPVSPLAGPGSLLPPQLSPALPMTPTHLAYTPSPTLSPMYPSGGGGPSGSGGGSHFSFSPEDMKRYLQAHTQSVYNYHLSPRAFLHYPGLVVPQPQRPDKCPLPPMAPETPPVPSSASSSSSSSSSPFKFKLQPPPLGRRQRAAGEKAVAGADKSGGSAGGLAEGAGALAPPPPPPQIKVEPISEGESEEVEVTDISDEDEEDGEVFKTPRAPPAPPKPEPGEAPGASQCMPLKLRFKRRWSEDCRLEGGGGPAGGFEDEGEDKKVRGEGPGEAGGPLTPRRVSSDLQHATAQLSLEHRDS
# Summary of the method: as §1
# ETV3L = biological target: T7, ETV3L (Homo sapiens, UniProt Q6ZN32 1-361); conditions: protein: recombinant; tags: N-terminal GST; dsDNA, one strand shown
# T7 sequence: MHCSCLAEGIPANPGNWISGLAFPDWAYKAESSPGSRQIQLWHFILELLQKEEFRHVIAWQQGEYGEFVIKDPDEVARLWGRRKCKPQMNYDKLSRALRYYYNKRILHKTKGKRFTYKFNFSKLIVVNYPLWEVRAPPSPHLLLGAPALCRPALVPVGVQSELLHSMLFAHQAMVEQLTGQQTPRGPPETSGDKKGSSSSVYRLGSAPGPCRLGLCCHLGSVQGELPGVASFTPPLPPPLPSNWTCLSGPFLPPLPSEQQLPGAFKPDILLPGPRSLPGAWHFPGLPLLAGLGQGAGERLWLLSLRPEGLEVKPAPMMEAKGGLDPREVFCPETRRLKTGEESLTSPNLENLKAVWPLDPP
# Summary of the method: as §1
# ETS2 = biological target: T8, ETS2 (Homo sapiens, UniProt P15036 1-469); conditions: protein: recombinant; tags: N-terminal GST; dsDNA, one strand shown
# T8 sequence: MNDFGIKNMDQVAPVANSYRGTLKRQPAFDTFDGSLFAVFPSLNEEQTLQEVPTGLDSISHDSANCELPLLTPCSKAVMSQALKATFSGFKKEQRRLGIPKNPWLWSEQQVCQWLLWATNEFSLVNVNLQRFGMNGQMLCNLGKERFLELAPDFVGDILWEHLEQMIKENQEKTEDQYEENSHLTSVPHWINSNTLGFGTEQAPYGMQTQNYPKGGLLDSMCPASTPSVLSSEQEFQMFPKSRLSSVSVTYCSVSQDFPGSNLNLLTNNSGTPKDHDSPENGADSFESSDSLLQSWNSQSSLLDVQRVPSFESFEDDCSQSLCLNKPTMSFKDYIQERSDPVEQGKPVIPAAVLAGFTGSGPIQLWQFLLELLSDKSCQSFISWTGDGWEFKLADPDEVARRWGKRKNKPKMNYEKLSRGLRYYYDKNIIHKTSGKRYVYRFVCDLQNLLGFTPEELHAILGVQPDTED
# Summary of the method: as §1
# SPDEF = biological target: T9, SPDEF (Homo sapiens, UniProt O95238 1-335); conditions: protein: recombinant; tags: N-terminal GST; dsDNA, one strand shown
# T9 sequence: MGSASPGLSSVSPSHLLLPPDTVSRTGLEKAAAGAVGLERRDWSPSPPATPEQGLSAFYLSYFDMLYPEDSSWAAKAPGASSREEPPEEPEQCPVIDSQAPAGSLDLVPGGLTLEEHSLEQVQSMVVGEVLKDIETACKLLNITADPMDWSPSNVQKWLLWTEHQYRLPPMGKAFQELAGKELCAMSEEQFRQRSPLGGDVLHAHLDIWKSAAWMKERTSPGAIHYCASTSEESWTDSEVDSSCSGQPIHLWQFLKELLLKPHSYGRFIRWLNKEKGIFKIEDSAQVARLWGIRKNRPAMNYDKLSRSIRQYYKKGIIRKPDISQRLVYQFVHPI
# Summary of the method: as §1
# ETV7 = biological target: T10, ETV7 (Homo sapiens, UniProt Q9Y603 1-341); conditions: protein: recombinant; tags: N-terminal GST; dsDNA, one strand shown
# T10 sequence: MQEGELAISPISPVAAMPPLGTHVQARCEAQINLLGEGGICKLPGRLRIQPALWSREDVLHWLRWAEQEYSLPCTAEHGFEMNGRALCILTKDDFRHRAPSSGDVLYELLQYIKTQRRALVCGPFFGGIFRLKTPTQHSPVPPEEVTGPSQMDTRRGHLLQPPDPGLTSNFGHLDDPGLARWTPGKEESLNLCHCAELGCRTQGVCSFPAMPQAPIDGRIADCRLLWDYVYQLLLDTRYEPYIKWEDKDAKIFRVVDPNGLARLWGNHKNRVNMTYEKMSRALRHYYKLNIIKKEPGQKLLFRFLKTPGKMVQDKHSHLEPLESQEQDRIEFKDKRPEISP
# Summary of the method: as §1
# ELF5 = biological target: T11, ELF5 (Homo sapiens, UniProt Q9UKW6-2 1-255); conditions: protein: recombinant; tags: N-terminal GST; dsDNA, one strand shown
# T11 sequence: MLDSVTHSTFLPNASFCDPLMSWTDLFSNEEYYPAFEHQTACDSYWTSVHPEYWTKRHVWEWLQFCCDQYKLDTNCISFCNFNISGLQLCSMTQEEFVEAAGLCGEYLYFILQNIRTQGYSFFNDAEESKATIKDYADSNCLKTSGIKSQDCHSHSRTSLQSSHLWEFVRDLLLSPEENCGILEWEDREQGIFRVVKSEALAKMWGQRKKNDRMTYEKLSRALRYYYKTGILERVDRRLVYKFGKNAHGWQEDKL
# Summary of the method: as §1
# ETV3 = biological target: T12, ETV3 (Homo sapiens, UniProt P41162-2 1-143); conditions: protein: recombinant; tags: N-terminal GST; dsDNA, one strand shown
# T12 sequence: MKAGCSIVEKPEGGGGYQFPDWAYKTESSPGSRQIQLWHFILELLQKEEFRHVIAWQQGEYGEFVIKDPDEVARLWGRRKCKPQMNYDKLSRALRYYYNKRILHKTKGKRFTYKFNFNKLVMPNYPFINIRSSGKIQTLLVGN
# Summary of the method: as §1
# ETV6 = ETV6 (Homo sapiens, UniProt P41212 1-452); conditions: protein: recombinant; tags: N-terminal GST; dsDNA, one strand shown
# Summary of the method: as §1
# Sequence of ETV5 (P41161 whole entry): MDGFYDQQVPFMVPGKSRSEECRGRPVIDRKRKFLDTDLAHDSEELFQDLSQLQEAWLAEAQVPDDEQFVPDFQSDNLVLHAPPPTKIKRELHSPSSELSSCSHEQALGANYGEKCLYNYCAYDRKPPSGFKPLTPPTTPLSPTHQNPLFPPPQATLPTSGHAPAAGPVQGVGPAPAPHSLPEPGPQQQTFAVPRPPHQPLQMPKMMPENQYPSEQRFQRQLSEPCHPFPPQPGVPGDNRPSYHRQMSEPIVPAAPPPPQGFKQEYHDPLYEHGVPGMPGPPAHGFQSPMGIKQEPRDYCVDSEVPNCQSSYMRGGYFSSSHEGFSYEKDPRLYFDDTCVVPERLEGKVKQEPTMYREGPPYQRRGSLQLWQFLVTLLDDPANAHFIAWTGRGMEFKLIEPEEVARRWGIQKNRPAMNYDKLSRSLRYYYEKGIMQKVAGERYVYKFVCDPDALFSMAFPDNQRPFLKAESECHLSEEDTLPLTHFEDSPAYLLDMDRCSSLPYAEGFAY
# Sequence of ELF4 (Q99607 whole entry): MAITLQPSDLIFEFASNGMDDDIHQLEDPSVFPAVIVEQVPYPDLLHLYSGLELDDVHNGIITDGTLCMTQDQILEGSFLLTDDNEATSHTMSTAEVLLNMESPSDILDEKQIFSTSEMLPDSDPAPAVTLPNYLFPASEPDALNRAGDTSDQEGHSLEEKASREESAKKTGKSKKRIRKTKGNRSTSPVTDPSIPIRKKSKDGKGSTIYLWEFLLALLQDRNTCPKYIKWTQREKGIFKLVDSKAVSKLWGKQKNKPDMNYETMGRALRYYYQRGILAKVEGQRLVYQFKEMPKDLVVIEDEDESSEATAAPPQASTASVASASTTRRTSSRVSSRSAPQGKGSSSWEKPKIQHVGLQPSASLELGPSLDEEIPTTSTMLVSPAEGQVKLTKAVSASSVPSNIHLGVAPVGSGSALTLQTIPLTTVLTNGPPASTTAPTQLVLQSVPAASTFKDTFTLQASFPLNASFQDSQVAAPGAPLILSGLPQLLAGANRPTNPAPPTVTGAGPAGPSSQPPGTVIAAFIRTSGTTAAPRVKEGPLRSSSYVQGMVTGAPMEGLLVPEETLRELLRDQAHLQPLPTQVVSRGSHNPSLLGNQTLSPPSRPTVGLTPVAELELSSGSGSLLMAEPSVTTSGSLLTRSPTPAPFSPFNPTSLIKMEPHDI
# Sequence of ETV6 (P41212 whole entry): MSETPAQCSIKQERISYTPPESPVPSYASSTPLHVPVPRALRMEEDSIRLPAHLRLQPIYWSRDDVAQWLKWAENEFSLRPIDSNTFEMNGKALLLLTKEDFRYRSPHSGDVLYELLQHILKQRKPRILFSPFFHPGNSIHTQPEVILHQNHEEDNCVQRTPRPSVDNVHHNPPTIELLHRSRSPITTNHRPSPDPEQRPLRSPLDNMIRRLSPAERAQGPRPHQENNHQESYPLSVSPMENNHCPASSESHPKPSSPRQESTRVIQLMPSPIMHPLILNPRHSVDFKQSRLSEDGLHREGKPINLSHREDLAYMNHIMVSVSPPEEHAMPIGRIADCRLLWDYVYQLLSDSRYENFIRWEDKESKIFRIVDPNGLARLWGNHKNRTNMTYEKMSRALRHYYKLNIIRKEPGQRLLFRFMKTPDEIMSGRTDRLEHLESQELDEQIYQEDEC
# Sequence of CRX (O43186 whole entry): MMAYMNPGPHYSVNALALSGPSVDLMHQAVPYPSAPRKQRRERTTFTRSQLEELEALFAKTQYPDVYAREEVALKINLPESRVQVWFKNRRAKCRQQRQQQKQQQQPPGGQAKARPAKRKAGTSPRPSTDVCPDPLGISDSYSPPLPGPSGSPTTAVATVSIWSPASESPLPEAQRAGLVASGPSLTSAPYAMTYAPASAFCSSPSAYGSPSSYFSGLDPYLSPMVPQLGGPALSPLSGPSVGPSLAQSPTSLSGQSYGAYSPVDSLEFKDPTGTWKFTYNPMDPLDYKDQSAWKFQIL
# Sequence of ETV1 (P50549 whole entry): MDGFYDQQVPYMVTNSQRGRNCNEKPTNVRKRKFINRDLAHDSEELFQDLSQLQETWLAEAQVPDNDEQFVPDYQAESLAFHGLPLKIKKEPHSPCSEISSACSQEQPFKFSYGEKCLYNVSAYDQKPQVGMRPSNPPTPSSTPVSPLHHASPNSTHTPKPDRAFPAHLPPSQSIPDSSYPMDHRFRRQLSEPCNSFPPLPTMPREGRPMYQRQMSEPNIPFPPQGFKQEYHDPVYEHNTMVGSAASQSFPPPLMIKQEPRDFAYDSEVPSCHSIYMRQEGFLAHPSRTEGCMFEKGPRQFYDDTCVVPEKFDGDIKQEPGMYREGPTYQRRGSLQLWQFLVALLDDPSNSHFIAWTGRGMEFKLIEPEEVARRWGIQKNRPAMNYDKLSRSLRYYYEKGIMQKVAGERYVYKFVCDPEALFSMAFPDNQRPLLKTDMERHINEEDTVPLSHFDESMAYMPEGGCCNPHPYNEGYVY
# Sequence of HSF1 (Q00613 whole entry): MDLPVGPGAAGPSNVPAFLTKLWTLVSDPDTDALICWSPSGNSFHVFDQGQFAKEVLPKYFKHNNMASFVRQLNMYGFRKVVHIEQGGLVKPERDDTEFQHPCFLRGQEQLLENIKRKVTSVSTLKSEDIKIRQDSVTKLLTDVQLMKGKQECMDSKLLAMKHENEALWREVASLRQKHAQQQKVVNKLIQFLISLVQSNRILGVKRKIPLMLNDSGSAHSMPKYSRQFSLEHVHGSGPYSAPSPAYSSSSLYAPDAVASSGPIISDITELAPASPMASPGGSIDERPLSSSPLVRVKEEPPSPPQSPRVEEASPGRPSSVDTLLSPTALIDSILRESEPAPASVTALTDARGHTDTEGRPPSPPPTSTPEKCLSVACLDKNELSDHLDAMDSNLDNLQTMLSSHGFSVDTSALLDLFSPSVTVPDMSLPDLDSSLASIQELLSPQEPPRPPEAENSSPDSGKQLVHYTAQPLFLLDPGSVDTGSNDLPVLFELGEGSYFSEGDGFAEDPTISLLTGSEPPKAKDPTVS
sequence,measurement,setting,value
GTATCT,binding signal,FEV,"1.14 fold enrichment (6-mer frequency, TF over GST control)"
same,binding signal,ETV5,"1.11 fold enrichment (6-mer frequency, TF over GST control)"
same,binding signal,HSF1,"1.15 fold enrichment (6-mer frequency, TF over GST control)"
same,binding signal,SPIC,"1.15 fold enrichment (6-mer frequency, TF over GST control)"
same,binding signal,ELF4,"1.14 fold enrichment (6-mer frequency, TF over GST control)"
same,binding signal,ELK4,"1.22 fold enrichment (6-mer frequency, TF over GST control)"
same,binding signal,ETV2,"1.23 fold enrichment (6-mer frequency, TF over GST control)"
same,binding signal,ELF3,"1.26 fold enrichment (6-mer frequency, TF over GST control)"
same,binding signal,CRX,"1.02 fold enrichment (6-mer frequency, TF over GST control)"
same,binding signal,ETV1,"1.15 fold enrichment (6-mer frequency, TF over GST control)"
same,binding signal,ERF,"1.16 fold enrichment (6-mer frequency, TF over GST control)"
same,binding signal,ETV3L,"1.16 fold enrichment (6-mer frequency, TF over GST control)"
same,binding signal,ETS2,"1.05 fold enrichment (6-mer frequency, TF over GST control)"
same,binding signal,SPDEF,"1.14 fold enrichment (6-mer frequency, TF over GST control)"
same,binding signal,ETV7,"1.14 fold enrichment (6-mer frequency, TF over GST control)"
same,binding signal,ELF5,"1.18 fold enrichment (6-mer frequency, TF over GST control)"
same,binding signal,ETV3,"1.13 fold enrichment (6-mer frequency, TF over GST control)"
same,binding signal,ETV6,"1.19 fold enrichment (6-mer frequency, TF over GST control)"
